# Most compounds without a hit are left out; they make up all but 9.2% or so of the library.
# Rab9 promoter act = activators of Rab9 promoter | 320,000 tested, 2.8% active | AID 485297 | Potency, µM (top dose mostly 9.22 µM), for the others: at the highest dose activation, negative = inhibition, most hits filed as activators | Huh7 Rab9 promoter-luciferase reporter, luminescence, 24 h; note: % of control where 0% means no effect; nearly all actives have a fitted effect of over 60% in size
#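 Measured in stably transfected Huh7 cells bearing a Rab9 promoter–luciferase construct: 24 h compound treatment at 37 °C, followed by luminescence detection.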
# FLuc modulator = inhibits or activates purified firefly luciferase, miR-21 counter-screen. 360,000 tested, 6.9% active. purified FLuc, Km substrates, luminescence inhibition. AID 588342. Potency, µM (highest dose often 57.5 µM), inactives show at the top dose activity change, negative = inhibition, most hits filed as inhibitors;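 note: plate controls were vehicle for no effect and reference inhibitor for full effect; nearly all actives have a fitted effect of over 55% in size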
# Target sequence (P08659 whole entry, looked up): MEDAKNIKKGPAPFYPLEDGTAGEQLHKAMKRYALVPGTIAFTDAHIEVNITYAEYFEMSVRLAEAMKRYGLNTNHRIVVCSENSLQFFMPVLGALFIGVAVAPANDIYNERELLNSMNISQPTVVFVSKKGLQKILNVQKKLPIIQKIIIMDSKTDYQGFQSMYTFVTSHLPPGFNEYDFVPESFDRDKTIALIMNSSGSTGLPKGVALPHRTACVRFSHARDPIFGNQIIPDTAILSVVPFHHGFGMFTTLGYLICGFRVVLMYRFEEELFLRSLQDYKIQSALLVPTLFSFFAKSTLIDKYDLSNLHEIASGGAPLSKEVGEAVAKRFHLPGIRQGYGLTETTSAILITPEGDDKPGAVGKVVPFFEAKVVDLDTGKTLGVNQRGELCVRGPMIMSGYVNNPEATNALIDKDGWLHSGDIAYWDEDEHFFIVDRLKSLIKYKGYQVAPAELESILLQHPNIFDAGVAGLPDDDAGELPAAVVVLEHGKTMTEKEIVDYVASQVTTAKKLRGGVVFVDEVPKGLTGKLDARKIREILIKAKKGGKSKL
#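 Purified P. pyralis luciferase (10nM final) with 10uM D-luciferin and 10uM ATP (Km levels) in 50mM Tris acetate pH 7.5, 10mM Mg acetate, 0.01% Tween-20, 0.05% BSA; qHTS 6-point titration, ~60 µM downward; luminescence read.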
# NPC1 promoter act = activators of NPC1 promoter. Huh7 NPC1 promoter luciferase reporter, 24 h. Potency, µM (highest dose often 9.22 µM), inactives show at the highest dose activation, actives largely listed as activators. 320,000 tested, 2.4% active. AID 485313; note: % of control where 0% means no effect; nearly all actives have a fitted effect of over 60% in size
#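 Huh7 cells stably carrying NPC1 promoter–luciferase, plated in Opti-MEM with 10% FBS for 2 h, were exposed to compound in DMSO for 24 h at 37 °C; luciferase reagent was added for 10 min and luminescence read.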
# ELG1 genotoxic = induces genotoxicity in HEK293T cells with luciferase-tagged ELG1. HEK293T ELG1-luciferase reporter, luminescence, 16 h. Potency, µM (series often up to 46 µM), without a hit: at the highest dose activity change, positive = activation, hits mostly activators. 330,000 tested, 1.3% active; note: % of control where 0% means no effect; nearly all actives have a fitted effect of over 60% in size
#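 DMSO vehicle served as control against compound-treated ELG1-luciferase HEK293T cells; exposure lasted 16 hr at 37 °C and 5% CO2, followed by ONE-Glo luminescence detection after 30 min.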
# ELG1 DNA repair = ELG1-dependent DNA repair inhibition. HEK293T ELG1-luciferase reporter, luminescence, 16 h; DNA damage induced by 5-fluorouridine. Potency, µM (highest dose often 46.1 µM), for the others: at the top dose activity change, negative = inhibition, most hits filed as inhibitors. 330,000 tested, 2.3% active. AID 504467; note: % is set by controls: 0 for no effect and ±100 for the full control effect; nearly all actives have a fitted effect of over 55% in size
#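 HEK293T cells expressing luciferase-tagged ELG1 (2,000/well) received 5-Fluorouridine plus compound or DMSO for 16 hr at 37 °C. Luciferase was read by ONE-Glo luminescence after 30 min at room temperature.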
# SMN2 splice up = increases expression of the SMN2 splice variant | 210,000 tested, 2.8% active | Potency, µM (titrated, usually from 46.1 µM), inactives show top-dose activity change, positive = activation, actives largely listed as activators | HEK293 SMN2-luciferase splicing reporter, luminescence, 30-36 h; note: % of control where 0% means no effect; nearly all actives have a fitted effect of over 55% in size
#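 HEK293 cells carry an SMN2 minigene-luciferase reporter in which exon 7 inclusion puts luciferase in frame. Cells were seeded at 2000 cells/well, attached for 10-12 hours, then exposed to compounds for 30-36 hours at 37C before ONE-Glo luminescence.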
# Numbers without * were called inactive; ? = inconclusive; · = not tested or not shown; [ ] = another dose, or the depositor's remark. Calls come from the whole dose curve; as a rule, active = well fitted curve in the direction sought with a large enough effect; inconclusive = small, poorly fitted or top-dose-only effect, or another doubt; inactive = no such curve, though single readings can be large; an effect the other way counts as inactive or inconclusive. Potency is the fitted concentration of half-maximal effect.
SMILES,Rab9 promoter act,FLuc modulator,NPC1 promoter act,ELG1 genotoxic,ELG1 DNA repair,SMN2 splice up
Cc1ccc(C(=O)Nc2ccc3c(c2)OCCO3)c(Cl)c1,0.089µM*,0.43µM*,0.089µM*,?,?,·
O=C1NN(c2cccc(Br)c2)C(=O)/C1=C\c1ccccc1,0%[1.84 µM],?,2%,0%,8%,·
COc1cccc2cc(C(=O)c3ccccc3)oc12,3.5µM*,9.5µM*,?,?,?,?
O=C(c1cc(C(F)(F)F)cc(C(F)(F)F)c1)N1CCC2(CCCN(c3ccccc3)C2)CC1,·,·,·,·,·,-15%
CC1=NN(C(N)=S)C(=O)C1N=Nc1c(Br)cc(Br)cc1Br (stereo not given),5%,?,15%,-10%,3%,·
CCOc1cc(C(=O)Nc2cccc3cccnc23)cc(OCC)c1OCC,·,-3%,·,·,·,?
COc1ccc(-c2ccc(S(=O)(=O)n3nc(OC(=O)c4cccs4)cc3N)cc2)cc1,14%,-5%,-1%,-2%,8%,·
CSc1cccc(NC(=S)N2CCC(N(C)C3CCCCC3)CC2)c1,-3%,-1%,-8%,0%,14%,-34%
COc1ccc(CNC(=O)c2ccc(Cn3c(=O)c4cccn4c4cccnc43)cc2)cc1OC,·,-11%,·,·,·,·
CCc1nnc(NS(=O)(=O)c2ccc(NS(=O)(=O)c3ccc(NC(C)=O)cc3)cc2)s1,-2%,1%,-4%,-2%,10%,-8%
O=C(N/N=C/c1cc([N+](=O)[O-])ccc1O)c1cccc2cc[nH]c12,-25%,-3%,-31%,15%,4.6µM*,·
Cc1nc(-n2nc(C)c(CCC(C)C)c2C)sc1C(=O)Nc1ccc(Cl)cc1,·,-2%,·,·,·,·
O=C1CSc2ccc(C(=O)NCCc3ccc(Cl)cc3Cl)cc2N1,·,·,·,-8%,26µM*,·
C=CCn1cc(/C=C/c2cc[n+](C)cc2)c2ccccc21,-48%,-1%,-44%,-13%,?,·
COc1ccc2sc(N(CCCN(C)C)C(=O)c3nc4ccccc4s3)nc2c1,12%,-11%,0%,4%,?,10%
Cc1cccc(-c2nnc(SCCC(=O)O)o2)c1,·,11µM*,·,·,·,-15%
C[C@H](NC(=O)c1nc[nH]c1C(=O)NCc1ccc(CNC(=O)OC(C)(C)C)cc1)C(=O)OC(C)(C)C,0%,1%,3%,-8%,8.2µM*,·
CCOc1ccc(S(=O)(=O)N2CCOCC2)cc1NC(=O)c1ccc(N2CCCC2=O)cc1,1%,3%,-1%,2%,-21%,·
CC(C)C[C@@H](CSc1ccc(Br)cc1)N1CCN(CC(C)C)CCC1=O,20%,15µM*,?,5%,?,·
Cc1[nH]c2ccccc2c1/C=C/c1nc2ccccc2c(=O)n1CCO,-34%,?,20%,-4%,1.8µM*,6%
CC(=O)N1CCC[C@@]2(CCN(C(=O)Nc3cccc(C#N)c3)C2)C1,·,·,·,·,·,-11%
S=C(c1ccc(-c2ccc(Br)cc2)o1)N1CCOCC1,2µM*,3µM*,3.5µM*,?,?,·
COc1ccc(NC(=O)CN(c2ccccc2)S(=O)(=O)N(C)C)cc1Cl,-3%,1%,-7%,1%,14%,-10%
CC(C)=NN/C(N)=N/C(=S)Nc1ccc(C)cc1,22%,4.8µM*,2%,?,?,17%
Cc1cc2cc(OCc3ccccc3)ccc2n1C,3.2µM*,5.4µM*,2µM*,?,?,·
SMILES,Rab9 promoter act,FLuc modulator,NPC1 promoter act,ELG1 genotoxic,ELG1 DNA repair,SMN2 splice up
CCOC(=O)CCc1c(C)c2ccc(OCc3ccc([N+](=O)[O-])cc3)cc2oc1=O,1%,4%,3%,6%,1%,-5%
O=c1[nH]c2ccccc2nc1/C=C/c1ccccc1,1.8µM*,1.9µM*,4µM*,?,?,·
O=C(N/N=C/c1ccc2nccnc2c1)c1ccc(Br)cc1,-1%,?,-1%,4%,-17%,·
CCCCc1nc2cc(C(=O)NCc3ccccn3)ccc2o1,12%,-10%,2%,7%,?,·
CCc1cccc(C)c1NC(=O)Cn1c(=O)cc(C(F)(F)F)c2c(C)nn(C)c21,·,-3%,·,·,·,·
O=C1C=C(N2CCCCCC2)C(=O)N1c1ccc(Cl)cc1,2.2µM*,2.1µM*,1.6µM*,?,?,·
CCN(CC)c1ccc(N=Cc2ccc([N+](=O)[O-])o2)cc1,22%,6.7µM*,14%,-2%,6%,-15%
O=[N+]([O-])c1ccc(CSc2ncnc3c2ncn3C2OC(CO)C(O)C2O)cc1 (stereo not given),·,·,·,·,·,3%
O=C(NCCO)c1cccc(Cl)c1,0.0063µM*,4%,?,·,?,-2%
Clc1ccc(-c2nc3cc(CN4CCCCC4)ccc3o2)cc1,2.8µM*,11µM*,1.8µM*,?,?,·
CCC(=O)Nc1cccc(NC(=O)c2ccc3c(c2)OCCO3)c1,?,17µM*,?,7%,?,13µM*
Cc1ccc(CNC(=O)c2c(-c3cccc(Br)c3)noc2C)o1,·,-4%,·,·,·,·
COc1nc(-c2ccc(Cl)cc2Cl)nc2ccccc12,7%,-3%,13%,12%,8%,·
COc1ccc(CCNC(=O)CCC(=O)Nc2ccccc2[N+](=O)[O-])cc1OC,3%,3%,-1%,2%,19%,·
CC(C)(C)N=C1NN=C(c2cc3ccccc3o2)CS1,0.4µM*,1.9µM*,0.63µM*,?,?,·
Oc1ccc(-c2csc(-c3cccnc3)n2)cc1O,-15%,17µM*,21%,?,?,·
CC(C)(C)OC(=O)NCCCCCNC(=O)c1nc[nH]c1C(=O)NCc1ccc(CNC(=O)OC(C)(C)C)cc1,·,·,·,-7%,6.5µM*,·
Cc1oc(C(C)(C)C)cc1C(=O)Nc1ccc2c(c1)OCCO2,·,12µM*,·,·,·,30%
CCC(C)Nc1nc(N)c([N+](=O)[O-])c(Nc2cc(OC)ccc2OC)n1 (stereo not given),-3%,6%,-3%,-1%,23µM*,·
CC(=O)c1cccc(NC(=O)CSc2nnc3ccc(-c4ccc(Br)cc4)nn23)c1,·,4%,·,·,·,·
CCn1c(SCc2ccc(F)cc2Cl)nc(=O)c2c(C(=O)OC)cc(C3CC3)nc21,·,-16%,·,·,·,·
CCN(C(=O)c1cc2ccccc2oc1=O)c1ccccc1,?,9.5µM*,?,9.2µM*,?,-22%
COc1ccc2cc(/C=C/C(=O)c3ccco3)c(Cl)nc2c1,?,?,?,?,?,2%
COc1ccc(/C=C/c2nc(C)c(-c3ccccc3)c(=O)[nH]2)cc1OC,2%,4%,-1%,0%,-19%,-1%

# Screening data deposited in PubChem BioAssay by National Center for Advancing Translational Sciences (NCATS).
